Measurements published in paper PMC7862700, “An all-to-all approach to the identification of sequence-specific readers for epigenetic DNA modifications on cytosine”.

Tests used:
Assay in all cases: DAPPL (digital affinity profiling via proximity ligation, sequencing); 10 mM Tris-HCl pH 7.5, 50 mM NaCl, 1 mM DTT, 4% glycerol, room temperature, 30 min; GST-TFs on glutathione beads, 16-mer random dsDNA library, 0.1% formaldehyde crosslink after washing; high values mean tight binding
FLI1 = target: T1, FLI1 (Homo sapiens, UniProt Q01543 1-452); details: protein: recombinant; tags: N-terminal GST; dsDNA, one strand shown
T1 sequence: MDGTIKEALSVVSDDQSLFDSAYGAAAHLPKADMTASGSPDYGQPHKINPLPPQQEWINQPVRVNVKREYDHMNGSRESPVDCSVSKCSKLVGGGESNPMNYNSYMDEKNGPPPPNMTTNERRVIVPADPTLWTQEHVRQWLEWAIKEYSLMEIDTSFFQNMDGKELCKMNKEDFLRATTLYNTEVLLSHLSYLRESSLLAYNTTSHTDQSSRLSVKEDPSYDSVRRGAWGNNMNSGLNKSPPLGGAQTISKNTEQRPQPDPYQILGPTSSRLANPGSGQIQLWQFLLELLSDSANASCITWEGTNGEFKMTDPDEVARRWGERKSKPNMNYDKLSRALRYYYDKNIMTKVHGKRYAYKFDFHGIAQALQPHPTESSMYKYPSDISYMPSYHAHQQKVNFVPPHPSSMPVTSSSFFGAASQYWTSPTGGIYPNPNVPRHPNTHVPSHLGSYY
Procedure, shortened: (§1)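 Beads coated with glutathione captured GST-fused human transcription factors that had been expressed in yeast, and the factors were then given DNA barcodes and pooled with a tag-only sample. The pools were incubated with 200 nmole of a random double-stranded 16-mer DNA library in Tris/NaCl/DTT/glycerol buffer for 30 min at room temperature, washed, crosslinked with 0.1% formaldehyde and proximity-ligated with BsaI/T4 ligase at 37 °C for 1 h. PCR amplification and Illumina NextSeq500 sequencing came last. Binding signal is each hexamer's read frequency for a factor divided by its frequency for the tag-only sample.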

ELK1 = target: T2, ELK1 (Homo sapiens, UniProt P19419 1-428); details: protein: recombinant; tags: N-terminal GST; dsDNA, one strand shown
T2 sequence: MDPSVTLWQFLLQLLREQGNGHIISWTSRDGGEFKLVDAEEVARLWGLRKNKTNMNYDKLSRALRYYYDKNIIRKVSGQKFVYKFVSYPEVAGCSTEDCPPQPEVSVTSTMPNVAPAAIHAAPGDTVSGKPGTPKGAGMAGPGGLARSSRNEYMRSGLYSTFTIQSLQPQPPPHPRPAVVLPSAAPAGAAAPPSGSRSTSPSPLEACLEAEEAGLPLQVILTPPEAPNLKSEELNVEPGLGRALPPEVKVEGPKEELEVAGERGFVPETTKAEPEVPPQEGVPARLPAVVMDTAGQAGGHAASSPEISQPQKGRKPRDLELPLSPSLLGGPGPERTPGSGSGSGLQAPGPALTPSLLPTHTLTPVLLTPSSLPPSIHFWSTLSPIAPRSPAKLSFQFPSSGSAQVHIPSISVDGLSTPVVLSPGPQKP
Procedure, shortened: as §1

GABPA = target: T3, GABPA (Homo sapiens, UniProt Q06546 1-454); details: protein: recombinant; tags: N-terminal GST; dsDNA, one strand shown
T3 sequence: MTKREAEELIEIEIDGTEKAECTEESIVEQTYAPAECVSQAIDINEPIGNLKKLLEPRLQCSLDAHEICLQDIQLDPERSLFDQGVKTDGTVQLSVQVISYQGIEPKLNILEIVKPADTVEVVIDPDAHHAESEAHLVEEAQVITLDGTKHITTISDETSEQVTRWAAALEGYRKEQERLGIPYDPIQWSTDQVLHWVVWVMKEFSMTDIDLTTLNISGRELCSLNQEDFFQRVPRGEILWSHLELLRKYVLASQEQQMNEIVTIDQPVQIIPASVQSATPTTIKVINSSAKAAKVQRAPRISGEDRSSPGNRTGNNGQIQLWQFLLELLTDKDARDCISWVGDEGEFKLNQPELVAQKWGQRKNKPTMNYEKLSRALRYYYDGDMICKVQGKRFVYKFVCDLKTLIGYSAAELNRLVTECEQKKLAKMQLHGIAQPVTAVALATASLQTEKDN
Procedure, shortened: as §1

ERG = target: T4, ERG (Homo sapiens, UniProt P11308 1-479); details: protein: recombinant; tags: N-terminal GST; dsDNA, one strand shown
T4 sequence: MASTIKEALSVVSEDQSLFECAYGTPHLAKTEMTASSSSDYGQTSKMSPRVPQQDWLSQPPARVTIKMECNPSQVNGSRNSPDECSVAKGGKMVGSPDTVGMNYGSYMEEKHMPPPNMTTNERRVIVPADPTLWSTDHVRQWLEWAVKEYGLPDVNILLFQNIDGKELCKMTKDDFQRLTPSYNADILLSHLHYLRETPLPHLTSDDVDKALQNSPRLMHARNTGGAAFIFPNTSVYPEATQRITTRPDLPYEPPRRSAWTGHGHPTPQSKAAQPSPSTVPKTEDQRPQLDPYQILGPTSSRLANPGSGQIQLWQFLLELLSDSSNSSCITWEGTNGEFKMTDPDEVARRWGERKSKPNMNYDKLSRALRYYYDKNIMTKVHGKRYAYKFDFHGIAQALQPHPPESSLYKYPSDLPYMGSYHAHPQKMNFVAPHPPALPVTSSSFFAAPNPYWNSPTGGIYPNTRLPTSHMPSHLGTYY
Procedure, shortened: as §1

ELF1 = ELF1 (Homo sapiens, UniProt P32519 1-619); details: protein: recombinant; tags: N-terminal GST; dsDNA, one strand shown
Procedure, shortened: as §1

EHF = target: T5, EHF (Homo sapiens, UniProt Q9NZC4 1-300); details: protein: recombinant; tags: N-terminal GST; dsDNA, one strand shown
T5 sequence: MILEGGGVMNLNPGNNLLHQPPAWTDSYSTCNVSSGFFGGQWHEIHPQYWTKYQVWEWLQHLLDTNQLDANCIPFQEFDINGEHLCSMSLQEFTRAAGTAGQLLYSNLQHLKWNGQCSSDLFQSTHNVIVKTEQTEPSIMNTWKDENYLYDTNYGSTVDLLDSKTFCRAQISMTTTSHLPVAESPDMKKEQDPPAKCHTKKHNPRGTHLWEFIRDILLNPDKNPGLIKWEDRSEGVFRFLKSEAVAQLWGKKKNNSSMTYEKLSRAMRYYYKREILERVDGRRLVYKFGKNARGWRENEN
Procedure, shortened: as §1

SPI1 = SPI1 (Homo sapiens, UniProt P17947 1-270); details: protein: recombinant; tags: N-terminal GST; dsDNA, one strand shown
Procedure, shortened: as §1

SPIB = SPIB (Homo sapiens, UniProt Q01892 1-262); details: protein: recombinant; tags: N-terminal GST; dsDNA, one strand shown
Procedure, shortened: as §1

ELK3 = target: T6, ELK3 (Homo sapiens, UniProt P41970 1-407); details: protein: recombinant; tags: N-terminal GST; dsDNA, one strand shown
T6 sequence: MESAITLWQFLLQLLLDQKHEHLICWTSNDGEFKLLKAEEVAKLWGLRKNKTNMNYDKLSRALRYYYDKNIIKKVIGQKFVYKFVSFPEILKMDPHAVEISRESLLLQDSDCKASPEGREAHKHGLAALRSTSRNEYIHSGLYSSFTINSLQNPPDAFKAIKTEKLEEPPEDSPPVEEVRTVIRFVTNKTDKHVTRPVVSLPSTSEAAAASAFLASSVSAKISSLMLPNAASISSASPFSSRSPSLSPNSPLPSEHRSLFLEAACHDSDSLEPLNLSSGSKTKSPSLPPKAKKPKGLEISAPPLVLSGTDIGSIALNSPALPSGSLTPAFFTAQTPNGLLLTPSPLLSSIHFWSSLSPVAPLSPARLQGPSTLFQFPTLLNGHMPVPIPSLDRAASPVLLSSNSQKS
Procedure, shortened: as §1

FEV = target: T7, FEV (Homo sapiens, UniProt Q99581 1-238); details: protein: recombinant; tags: N-terminal GST; dsDNA, one strand shown
T7 sequence: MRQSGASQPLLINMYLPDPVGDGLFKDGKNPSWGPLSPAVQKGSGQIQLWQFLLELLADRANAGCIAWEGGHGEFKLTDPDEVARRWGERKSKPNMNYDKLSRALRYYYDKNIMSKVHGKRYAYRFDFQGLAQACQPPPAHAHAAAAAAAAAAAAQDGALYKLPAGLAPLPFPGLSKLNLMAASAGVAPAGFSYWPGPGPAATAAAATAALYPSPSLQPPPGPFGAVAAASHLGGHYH
Procedure, shortened: as §1

ETV5 = ETV5 (Homo sapiens, UniProt P41161 1-510); details: protein: recombinant; tags: N-terminal GST; dsDNA, one strand shown
Procedure, shortened: as §1

HSF1 = HSF1 (Homo sapiens, UniProt Q00613 1-529); details: protein: recombinant; tags: N-terminal GST; chain copies: 3; dsDNA, one strand shown
Procedure, shortened: as §1

SPIC = target: T8, SPIC (Homo sapiens, UniProt Q8N5J4 1-248); details: protein: recombinant; tags: N-terminal GST; dsDNA, one strand shown
T8 sequence: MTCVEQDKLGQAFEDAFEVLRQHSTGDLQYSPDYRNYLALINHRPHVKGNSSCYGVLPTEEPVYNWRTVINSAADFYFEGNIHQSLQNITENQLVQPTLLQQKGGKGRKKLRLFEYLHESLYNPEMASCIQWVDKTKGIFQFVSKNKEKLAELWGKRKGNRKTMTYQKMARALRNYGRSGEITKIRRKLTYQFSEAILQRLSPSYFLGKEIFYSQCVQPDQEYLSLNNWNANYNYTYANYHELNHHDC
Procedure, shortened: as §1

ELF4 = ELF4 (Homo sapiens, UniProt Q99607 1-663); details: protein: recombinant; tags: N-terminal GST; dsDNA, one strand shown
Procedure, shortened: as §1

ELK4 = target: T9, ELK4 (Homo sapiens, UniProt P28324-2 1-405); details: protein: recombinant; tags: N-terminal GST; dsDNA, one strand shown
T9 sequence: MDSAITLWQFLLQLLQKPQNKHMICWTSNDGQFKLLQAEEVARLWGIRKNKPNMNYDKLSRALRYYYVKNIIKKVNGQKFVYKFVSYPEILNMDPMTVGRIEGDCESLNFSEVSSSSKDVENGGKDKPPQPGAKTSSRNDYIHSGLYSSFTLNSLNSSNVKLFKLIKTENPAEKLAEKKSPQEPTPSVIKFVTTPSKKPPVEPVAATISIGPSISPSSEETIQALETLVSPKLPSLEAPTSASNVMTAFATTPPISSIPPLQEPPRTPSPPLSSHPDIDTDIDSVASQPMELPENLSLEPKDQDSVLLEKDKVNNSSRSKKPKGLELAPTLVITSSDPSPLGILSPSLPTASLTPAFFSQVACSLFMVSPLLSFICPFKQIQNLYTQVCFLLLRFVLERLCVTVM
Procedure, shortened: as §1

ETV2 = target: T10, ETV2 (Homo sapiens, UniProt O00321 1-342); details: protein: recombinant; tags: N-terminal GST; dsDNA, one strand shown
T10 sequence: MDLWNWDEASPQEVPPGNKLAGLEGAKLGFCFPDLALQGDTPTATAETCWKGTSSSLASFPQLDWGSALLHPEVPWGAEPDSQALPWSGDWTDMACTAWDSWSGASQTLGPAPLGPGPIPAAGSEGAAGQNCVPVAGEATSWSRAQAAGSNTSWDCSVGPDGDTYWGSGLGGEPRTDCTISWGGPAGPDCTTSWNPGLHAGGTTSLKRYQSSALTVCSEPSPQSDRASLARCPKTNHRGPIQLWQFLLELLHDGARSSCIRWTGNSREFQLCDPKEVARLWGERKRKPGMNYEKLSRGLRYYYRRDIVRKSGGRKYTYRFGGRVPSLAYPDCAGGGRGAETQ
Procedure, shortened: as §1

ELF3 = target: T11, ELF3 (Homo sapiens, UniProt P78545 1-371); details: protein: recombinant; tags: N-terminal GST; dsDNA, one strand shown
T11 sequence: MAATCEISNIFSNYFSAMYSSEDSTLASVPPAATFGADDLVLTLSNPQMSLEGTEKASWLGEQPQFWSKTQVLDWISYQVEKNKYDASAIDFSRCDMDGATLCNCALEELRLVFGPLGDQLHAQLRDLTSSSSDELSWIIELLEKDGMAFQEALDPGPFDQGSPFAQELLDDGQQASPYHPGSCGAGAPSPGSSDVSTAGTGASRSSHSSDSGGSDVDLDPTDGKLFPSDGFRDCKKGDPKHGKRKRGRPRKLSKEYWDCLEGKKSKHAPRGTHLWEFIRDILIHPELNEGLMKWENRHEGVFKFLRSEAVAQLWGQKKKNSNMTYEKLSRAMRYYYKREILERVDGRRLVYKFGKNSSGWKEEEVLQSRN
Procedure, shortened: as §1

CRX = CRX (Homo sapiens, UniProt O43186 1-299); details: protein: recombinant; tags: N-terminal GST; dsDNA, one strand shown
Procedure, shortened: as §1

ETV1 = ETV1 (Homo sapiens, UniProt P50549 1-477); details: protein: recombinant; tags: N-terminal GST; dsDNA, one strand shown
Procedure, shortened: as §1

Sequence of SPIB (Q01892 whole entry): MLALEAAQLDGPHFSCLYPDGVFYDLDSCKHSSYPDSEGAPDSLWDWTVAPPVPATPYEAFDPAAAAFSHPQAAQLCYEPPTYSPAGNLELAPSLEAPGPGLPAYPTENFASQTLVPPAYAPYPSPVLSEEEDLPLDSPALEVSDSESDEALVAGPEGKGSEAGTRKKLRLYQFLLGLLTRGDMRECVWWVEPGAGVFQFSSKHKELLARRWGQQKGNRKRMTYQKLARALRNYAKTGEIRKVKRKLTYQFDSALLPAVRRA
Sequence of ELF1 (P32519 whole entry): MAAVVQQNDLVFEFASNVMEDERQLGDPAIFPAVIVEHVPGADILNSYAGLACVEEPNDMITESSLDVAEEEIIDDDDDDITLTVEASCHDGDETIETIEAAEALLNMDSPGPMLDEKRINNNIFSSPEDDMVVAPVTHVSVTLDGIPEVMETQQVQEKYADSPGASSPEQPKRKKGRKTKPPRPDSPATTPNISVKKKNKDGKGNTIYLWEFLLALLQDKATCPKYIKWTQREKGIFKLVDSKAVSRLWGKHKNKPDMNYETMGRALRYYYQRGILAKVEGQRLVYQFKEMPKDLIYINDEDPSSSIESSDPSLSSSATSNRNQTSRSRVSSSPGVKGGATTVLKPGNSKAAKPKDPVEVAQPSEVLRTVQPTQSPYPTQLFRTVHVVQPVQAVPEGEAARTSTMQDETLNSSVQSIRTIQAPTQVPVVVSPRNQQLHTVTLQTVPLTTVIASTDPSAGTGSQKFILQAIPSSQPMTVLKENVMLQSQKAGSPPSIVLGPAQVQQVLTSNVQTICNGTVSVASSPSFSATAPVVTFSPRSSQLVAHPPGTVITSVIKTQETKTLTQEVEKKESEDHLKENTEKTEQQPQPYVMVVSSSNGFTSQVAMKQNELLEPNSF
Sequence of CRX (O43186 whole entry): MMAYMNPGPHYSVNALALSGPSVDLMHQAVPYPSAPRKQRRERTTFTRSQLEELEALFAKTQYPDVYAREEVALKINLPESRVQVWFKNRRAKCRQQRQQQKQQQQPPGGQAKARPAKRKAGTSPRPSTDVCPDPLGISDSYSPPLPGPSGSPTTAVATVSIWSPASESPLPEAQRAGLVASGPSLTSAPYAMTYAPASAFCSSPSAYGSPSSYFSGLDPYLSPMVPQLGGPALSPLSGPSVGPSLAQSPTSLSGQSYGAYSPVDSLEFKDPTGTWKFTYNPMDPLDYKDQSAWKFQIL
Sequence of HSF1 (Q00613 whole entry): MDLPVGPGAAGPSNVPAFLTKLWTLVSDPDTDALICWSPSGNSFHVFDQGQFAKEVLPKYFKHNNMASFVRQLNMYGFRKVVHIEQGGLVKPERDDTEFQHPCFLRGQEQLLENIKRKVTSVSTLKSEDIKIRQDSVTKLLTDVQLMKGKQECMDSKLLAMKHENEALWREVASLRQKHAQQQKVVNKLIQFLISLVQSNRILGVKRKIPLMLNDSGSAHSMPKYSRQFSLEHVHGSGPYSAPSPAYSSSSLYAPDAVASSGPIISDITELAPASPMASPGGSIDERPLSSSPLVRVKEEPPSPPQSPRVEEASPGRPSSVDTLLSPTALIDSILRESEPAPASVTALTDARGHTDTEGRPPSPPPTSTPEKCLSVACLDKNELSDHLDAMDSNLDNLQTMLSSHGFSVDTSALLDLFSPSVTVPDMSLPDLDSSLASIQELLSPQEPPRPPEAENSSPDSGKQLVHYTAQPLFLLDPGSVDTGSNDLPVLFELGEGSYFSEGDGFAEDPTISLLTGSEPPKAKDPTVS
Sequence of ETV1 (P50549 whole entry): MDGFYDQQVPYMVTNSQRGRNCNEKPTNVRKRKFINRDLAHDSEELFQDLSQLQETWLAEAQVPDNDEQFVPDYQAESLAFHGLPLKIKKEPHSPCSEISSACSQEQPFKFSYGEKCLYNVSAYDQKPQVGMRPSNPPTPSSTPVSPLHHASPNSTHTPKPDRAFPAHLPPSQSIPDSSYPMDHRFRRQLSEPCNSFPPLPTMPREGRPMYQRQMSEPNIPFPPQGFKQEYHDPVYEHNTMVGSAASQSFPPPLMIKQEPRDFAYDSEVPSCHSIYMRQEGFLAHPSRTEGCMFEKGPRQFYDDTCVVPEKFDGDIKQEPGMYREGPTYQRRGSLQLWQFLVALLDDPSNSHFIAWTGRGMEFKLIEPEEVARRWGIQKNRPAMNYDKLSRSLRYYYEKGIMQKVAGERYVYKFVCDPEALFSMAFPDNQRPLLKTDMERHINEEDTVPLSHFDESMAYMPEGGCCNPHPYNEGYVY
Sequence of ELF4 (Q99607 whole entry): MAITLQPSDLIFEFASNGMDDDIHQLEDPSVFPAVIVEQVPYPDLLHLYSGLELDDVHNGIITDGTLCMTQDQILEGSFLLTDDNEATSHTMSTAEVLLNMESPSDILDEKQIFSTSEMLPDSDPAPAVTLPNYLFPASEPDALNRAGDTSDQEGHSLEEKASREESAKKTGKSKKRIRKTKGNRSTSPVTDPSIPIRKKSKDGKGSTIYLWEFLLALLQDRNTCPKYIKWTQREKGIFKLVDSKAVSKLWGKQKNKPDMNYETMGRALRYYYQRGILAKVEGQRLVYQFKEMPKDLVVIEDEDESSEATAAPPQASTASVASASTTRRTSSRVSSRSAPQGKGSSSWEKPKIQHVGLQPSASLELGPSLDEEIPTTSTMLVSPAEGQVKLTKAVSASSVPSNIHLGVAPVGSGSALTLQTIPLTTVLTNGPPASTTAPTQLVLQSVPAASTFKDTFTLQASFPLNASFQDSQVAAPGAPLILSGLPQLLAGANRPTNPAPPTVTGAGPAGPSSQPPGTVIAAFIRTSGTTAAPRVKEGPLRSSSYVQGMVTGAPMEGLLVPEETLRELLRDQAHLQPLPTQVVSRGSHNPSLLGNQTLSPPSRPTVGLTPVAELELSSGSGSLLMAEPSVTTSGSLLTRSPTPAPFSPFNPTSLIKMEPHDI
Sequence of ETV5 (P41161 whole entry): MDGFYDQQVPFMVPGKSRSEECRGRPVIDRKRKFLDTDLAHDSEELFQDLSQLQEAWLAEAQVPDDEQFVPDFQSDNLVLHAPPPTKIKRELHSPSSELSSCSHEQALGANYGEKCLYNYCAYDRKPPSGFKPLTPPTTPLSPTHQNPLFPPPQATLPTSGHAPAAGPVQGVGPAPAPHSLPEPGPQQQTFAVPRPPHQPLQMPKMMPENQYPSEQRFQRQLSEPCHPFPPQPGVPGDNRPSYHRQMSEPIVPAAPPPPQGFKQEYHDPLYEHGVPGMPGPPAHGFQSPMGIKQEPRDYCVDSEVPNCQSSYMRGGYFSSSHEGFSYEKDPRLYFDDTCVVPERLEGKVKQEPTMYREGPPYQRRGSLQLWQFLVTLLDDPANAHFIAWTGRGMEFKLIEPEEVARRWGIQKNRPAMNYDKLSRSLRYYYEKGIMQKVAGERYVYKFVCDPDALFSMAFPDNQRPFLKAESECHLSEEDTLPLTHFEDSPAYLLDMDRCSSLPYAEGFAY

TCACCT
binding signal (FLI1): 1.25 fold enrichment (6-mer frequency, TF over GST control) | binding signal (ELK1): 1.31 fold enrichment (6-mer frequency, TF over GST control) | binding signal (GABPA): 1.27 fold enrichment (6-mer frequency, TF over GST control) | binding signal (ERG): 1.23 fold enrichment (6-mer frequency, TF over GST control) | binding signal (ELF1): 1.2 fold enrichment (6-mer frequency, TF over GST control) | binding signal (EHF): 1.21 fold enrichment (6-mer frequency, TF over GST control) | binding signal (SPI1): 1.21 fold enrichment (6-mer frequency, TF over GST control) | binding signal (SPIB): 1.13 fold enrichment (6-mer frequency, TF over GST control) | binding signal (ELK3): 1.22 fold enrichment (6-mer frequency, TF over GST control) | binding signal (FEV): 1.17 fold enrichment (6-mer frequency, TF over GST control) | binding signal (ETV5): 1.18 fold enrichment (6-mer frequency, TF over GST control) | binding signal (HSF1): 1.03 fold enrichment (6-mer frequency, TF over GST control) | binding signal (SPIC): 1.31 fold enrichment (6-mer frequency, TF over GST control) | binding signal (ELF4): 1.33 fold enrichment (6-mer frequency, TF over GST control) | binding signal (ELK4): 1.12 fold enrichment (6-mer frequency, TF over GST control) | binding signal (ETV2): 1.21 fold enrichment (6-mer frequency, TF over GST control) | binding signal (ELF3): 1.25 fold enrichment (6-mer frequency, TF over GST control) | binding signal (CRX): 1.15 fold enrichment (6-mer frequency, TF over GST control) | binding signal (ETV1): 1.19 fold enrichment (6-mer frequency, TF over GST control)
